This note sets out measurements from ChEMBL document CHEMBL1157539, “Thousands of chemical starting points for antimalarial lead identification” (Nature, 2010).

Each structure is given as a SMILES string. Over roughly 13,000 compounds, “IFI” has its median near 4; the highest 2% begin near 17. For the sample, the highest values were picked, then their nearest neighbours and some compounds at random.

This assay in a line: GSK_TCMDC: Inhibition Frequency Index (IFI). The number of non-kinase HTS assays where a compound showed > 50 % inhibition, expressed as a percentage of the number of such assays in which the compound was tested. It is filed as functional.
In turn, `CN(c1ccccc1)S(=O)(=O)c1cccc(NC(=O)c2ccc(-n3ccnc3)c([N+](=O)[O-])c2)c1` showed an IFI of 17.2%.
Compound `CC(=O)Nc1ccc(CN2CCC(NC(=O)c3ccc(-c4cccc(C(F)(F)F)c4)s3)CC2)cc1` had an IFI of 10.3%.
`O=C(/C=C/c1ccc(Cl)c(Cl)c1)NCCCCCN1CCCC(CCCNC(=O)Nc2ccc(C(F)(F)F)cc2)C1` (centres undefined) yielded an IFI of 11.3%.
`CC(C)c1ccc(CN2CCC(NC(=O)c3ccc(-c4cccc(F)c4)s3)CC2)cc1`: the IFI was found to be 17.2%.
Compound `Nc1cccc(-c2ccc3ccnc(N)c3c2)c1` came in with an IFI of 5.56%.
As to `O=C1CCCN1CCCNCc1ccc(-c2ccc(-c3nc4cc(C(F)(F)F)ccc4[nH]3)s2)cc1`, the IFI was found to be 6.67%.
The value for `CN(C)Cc1ccc(-c2cccc(Nc3nccc(NCC(O)c4ccccc4)n3)c2)cc1` (centres undefined) was 11.2%; that for `CC(C)c1ccc(S(=O)(=O)Nc2cccc(CCN3CCC(N4CCCCC4)CC3)c2)cc1` was 9.52%.
`O=C(/C=C/c1ccc(Cl)c(Cl)c1)N1CCN(C(=O)Nc2ccc(C(F)(F)F)cc2)CC1` came in with an IFI of 22.1%.
On to `CC(C)(C)CCN1CCC(NC(=O)c2ccc(-c3cccc(C(F)(F)F)c3)s2)CC1`, for which the IFI was found to be 15.8%.
Turning to `CCCCCCNC(=N)c1ccc(OCCCCCOc2ccc(C(=N)NCCCCCC)cc2)cc1`, the IFI was determined as 12.3%.
The compound `Cc1cc(N[C@@H](Cc2ccccc2)C(=O)NC2CCCC2)nc(NCC2CCCCC2)n1` displayed an IFI of 26.2%.
For `Cc1cc(=NN=Cc2cccc(Cl)c2)c2ccc(F)cc2[nH]1`, the IFI was 1.49%.
`CN(C)CCNc1ncnc2c1[nH]c1ccc(Cl)cc12` yielded an IFI of 0%.
On to `CC(=O)Nc1cc(C(=O)Nc2cccc(-c3cccc(-c4nc5cccc(C)c5[nH]4)c3)c2)ccc1C`, for which the IFI was determined as 5.88%.
The same measure for `C[C@H](Cc1ccc(S(=O)(=O)c2ccc(C[C@@H](C)NC[C@H](O)c3cccc(Cl)c3)cc2)cc1)NC[C@H](O)c1cccc(Cl)c1`: 22.7%; for `CCCN(Cc1ccc(C)cc1)Cc1cc(=O)c2cc(Cl)ccc2[nH]1`: 9.09%; for `c1ccc(COc2ccc(C3CCCCC3)cc2)nc1`: 2.9%.
`COc1cccc(CCc2ccc(O)c3c2C[C@H]2C[C@H]4[C@H](N(C)C)C(O)=C(C(N)=O)C(=O)[C@@]4(O)C(O)=C2C3=O)c1` gave an IFI of 8.41%.
Regarding `CN1CCN(CCCN(Cc2cccc(-c3ccc(CNCCc4ccccc4)cc3)c2)C(=O)c2cccs2)CC1`, the IFI is 11.3%.
As for `CC1(C)NC(N)=NC(=N)N1OCc1cccs1`, the IFI stood at 1.43%.
For `OC(CNc1ccnc(Nc2cccc(CCN3CCOCC3)c2)n1)c1ccccc1` (centres undefined), the IFI turned out to be 9.28%.
In the case of `Cc1cc(Cl)c(Cl)cc1NC(=O)Nc1cccc(C(F)(F)F)c1`, the IFI amounted to 6.52%.
`Oc1ccc(CCNCCCCNCCc2ccc(Cl)cc2)cc1O`: the IFI is 6.12%.
With `Cc1cc(-c2cccc(CNCc3ccc(F)cc3)c2)ccc1S(=O)(=O)NCCN1CCCC1`, the IFI is 12.9%.
Take `Nc1nccc2ccc(-c3ccsc3)cc12`: the IFI amounted to 10.1%.
`CCCCCCOc1ccc(C(=O)NCCCC2CCCN(CCCCCNC(=O)C=Cc3ccc(Cl)c(Cl)c3)C2)cc1` (centres undefined): the IFI is 6.87%.
On to `N#Cc1cccc(NC(=O)Nc2ccc(-c3cccc(-c4nc5cc(F)ccc5[nH]4)c3)cc2)c1`, for which the IFI was determined as 4.04%.
Compound `CCCc1ccc(S(=O)(=O)Nc2ccc3c(c2)CCC3)cc1` came in with an IFI of 2.26%.
With `CN(C)c1ccc(CN2CCC(NC(=O)c3ccc(-c4cccc(F)c4)s3)CC2)cc1`, the IFI was 10.5%.
In turn, `c1ccc2cc(CNCCCN3CCN(CCCNCc4ccc5ccccc5c4)CC3)ccc2c1` registered an IFI of 11.7%.
In turn, `COc1cc(NC(=O)Nc2ccc(Br)cc2C(=O)Nc2ccc(Br)cc2)cc(OC)c1OC` gave an IFI of 1.55%.
For `CN1CCN(c2ccc3[nH]c(-c4ccc(Cc5cc(Cl)ccc5OCc5ccccc5)o4)nc3c2)CC1`, the IFI worked out at 24.7%.
Regarding `O=c1[nH]ccc2nc(N[C@@H]3CCNC3)nc(Nc3cccc(S(=O)(=O)N4CCOCC4)c3)c12`, the IFI was determined as 18.2%.
Regarding `CNCCCNCc1ccc(-c2ccc(F)c(Cl)c2)o1`, the IFI worked out at 2.78%.
For `C[C@H](Cc1ccc(OCCCCOc2ccc(C[C@@H](C)NC[C@H](O)c3cccc(Cl)c3)cc2)cc1)NC[C@H](O)c1cccc(Cl)c1`, the IFI came to 11.6%.
Turning to `Cc1cccc2nc(-c3ccc(-c4ccc(CNCc5ccccc5)cc4)s3)[nH]c12`, the IFI stood at 9.62%.
The compound `Nc1ccc(-c2ccc3ccnc(N)c3c2)cc1` displayed an IFI of 9.09%.
Take `CC(C)N1CCN(C(CN2CCN(CCCOc3cccc(-c4ccccc4)c3)CC2)c2ccc(F)cc2)CC1` (centres undefined): the IFI came to 16%.
The value for `O=C(NC1CCC(CCN2CCc3ccc(-c4cnccn4)cc3CC2)CC1)c1cccc(-n2cccn2)c1` (centres undefined) was 5.3%; that for `COc1cc2nc(N3CCC(CNC(=O)c4ccc(-c5ccc(C#N)cc5C)cc4)CC3)nc(N)c2cc1OC` was 6.31%.
With `C=C(C)Cn1cc(C2CCN(CCN3CCC(CNC(=O)c4ccc(-c5ccc(C#N)cc5)cc4)CC3)CC2)c2ccccc21`, the IFI was found to be 10.9%.
Turning to `Cc1cccc(Nc2nccc(Nc3cccc(C(=O)NCCN4CCOCC4)c3)n2)c1`, the IFI is 0%.
The value for `COc1cccc2c(NN=Cc3cccc(Cl)c3)ccnc12` was 3.62%.
The same measure for `COc1ccccc1CCNc1nc(C)cc(N[C@@H](Cc2ccccc2)C(=O)NCc2cccs2)n1`: 9.76%; for `COc1ccccc1CCCN1C(=O)C(c2ccccc2)(c2ccccc2)N=C1N`: 22.3%.
For the compound `CC(C)COc1ccc(Cl)cc1Cc1nc(-c2nc3ccc(CN4CCN(C)CC4)cc3[nH]2)co1`, the IFI was determined as 5.81%.
The value for `COc1ccccc1CCNc1ncnc2c1[nH]c1ccc(F)cc12` was 20.5%; that for `CCN(CCCN1CCCCC1)c1cc(C)nc(Nc2ccc(C(C)C)cc2)n1` was 10.3%.
For `c1ccc2c(CNCCCN3CCN(CCCNCc4c5ccccc5cc5ccccc45)CC3)c3ccccc3cc2c1`, the IFI was determined as 15.3%.
The same measure for `CN(C)Cc1cccc(-c2ccc(Nc3nccc(NCC(O)c4ccccc4)n3)cc2)c1` (centres undefined): 17.2%; for `COc1ccc2ccccc2c1CCCCN1CCN(CC(c2ccc(F)cc2)N2CCN(C(C)C)CC2)CC1` (centres undefined): 14.7%.
The compound `NCCNc1ccc([N+](=O)[O-])cc1C(=O)Nc1cccc(C(F)(F)F)c1` displayed an IFI of 1.45%.
The value for `O=c1[nH]ccc2nc(N[C@@H]3CCNC3)nc(Nc3cc(Cl)cc(Cl)c3)c12` was 16.7%; that for `COc1ccc(CCN(C)CCCN2CCC(NC(=O)c3cccc4c(=O)c5ccccc5sc34)CC2)cc1OC` was 21.9%.
The value for `COc1ccc(CCN(C)CCCN2CCC(NC(=O)c3cccc4c(=O)c5ccccc5[nH]c34)CC2)cc1OC` was 5.76%.
The same measure for `Cc1cc(-c2ccc3c(c2)CCN(CCCOc2ccc4c(c2)CCN4C(=O)/C=C/c2ccccc2Cl)CC3)no1`: 10.8%; for `O=C(Nc1ccc(-c2nc3ccccc3[nH]2)cc1)c1ccc(N2CCCC2)c([N+](=O)[O-])c1`: 0.99%.
For `COc1cccc(C(O)CNc2ccnc(Nc3ccc(Cl)cc3)n2)c1` (centres undefined), the IFI amounted to 19.8%.
